Assay outcomes: PubChem, The Scripps Research Institute Molecular Screening Center
Hits are enriched below; roughly 1.8% of the tested compounds scored in any of these assays.
GSTO1 counter – counter-screen for RBBP9 inhibitors: inhibitors of human GSTO1; inhibition, % at 5.96 µM; hit rate 1.1% among 300,000; recombinant GSTO1, activity-based probe fluorescence polarization; AID 1974;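 active = inhibition above the campaign mean inhibition plus 3 SD, cut at about 35% in these data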;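 also: 0% = GSTO1-1 with DMSO and 100% = wells lacking GSTO1-1 enzyme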
Target sequence (P78417 whole entry, looked up): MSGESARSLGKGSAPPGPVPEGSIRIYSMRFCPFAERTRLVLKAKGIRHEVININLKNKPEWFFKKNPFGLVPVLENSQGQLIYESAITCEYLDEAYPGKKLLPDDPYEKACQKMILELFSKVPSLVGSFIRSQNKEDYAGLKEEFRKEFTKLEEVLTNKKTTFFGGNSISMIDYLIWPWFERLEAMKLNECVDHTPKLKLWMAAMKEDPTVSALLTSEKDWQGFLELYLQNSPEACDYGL
PME-1 primary – PME-1 (human) inhibition; Q9Y570; recombinant PME-1, FP-Rh probe fluorescence polarization; inhibition, % at 5.9 µM; hit rate 0.53% among 320,000; AID 2130;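 active = inhibition above the campaign mean of all compounds plus 3 SD, cut at about 26% in these data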;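 also: competitive labeling of PME-1 active site by serine hydrolase directed probe; 0% = PME-1 with DMSO and 100% = wells lacking PME-1 enzyme; inhibitors block probe labeling so polarization falls and inhibition rises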
Target sequence (Q9Y570 whole entry, looked up): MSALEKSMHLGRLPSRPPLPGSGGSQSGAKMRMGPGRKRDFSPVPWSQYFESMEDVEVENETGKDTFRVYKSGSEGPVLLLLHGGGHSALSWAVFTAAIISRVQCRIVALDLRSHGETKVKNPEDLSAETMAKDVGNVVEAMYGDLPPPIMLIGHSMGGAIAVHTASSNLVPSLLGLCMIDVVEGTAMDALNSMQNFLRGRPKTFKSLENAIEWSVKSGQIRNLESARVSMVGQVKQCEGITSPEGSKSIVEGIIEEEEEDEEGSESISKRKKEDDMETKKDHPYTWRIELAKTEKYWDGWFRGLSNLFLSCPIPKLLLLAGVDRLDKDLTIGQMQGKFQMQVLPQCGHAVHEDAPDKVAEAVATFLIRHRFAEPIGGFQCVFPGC
LYPLA1 counter – LYPLA1 (human) inhibition in PME1 counter-screen | recombinant LYPLA1, FP-Rh probe fluorescence polarization | inhibition, % at 5.9 µM | hit rate 0.16% among 320,000 | AID 2174;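 active = inhibition above the mean of all tested compounds plus 3 SD, set per campaign, cut at about 14% in these data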;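 also: inhibitors block serine hydrolase probe labeling of LYPLA1 so polarization falls; 0% = enzyme with DMSO and 100% = wells lacking LYPLA1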
LYPLA2 inh – counter-screen for PME1 inhibitors: inhibitors of human LYPLA2 | recombinant LYPLA2, FP-Rh probe fluorescence polarization | inhibition, % at 5.9 µM | hit rate 0.38% among 320,000 | AID 2177;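 active = inhibition above the screen-wide mean plus 3 SD, limit set per campaign, cut at about 26% in these data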;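 also: 0% = LYPLA2 with DMSO and 100% = wells lacking LYPLA2 enzyme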
PAD4 FP inh – inhibitors of human PAD4 | Q9UM07 | recombinant PAD4, RCA probe fluorescence polarization | inhibition, % at 6.36 µM | hit rate 0.41% among 330,000;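 active = percent inhibition above a cutoff equal to the mean of all tested compounds plus 3 SD, cut at about 15% in these data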;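 also: 0% = PAD4 with RCA probe and DMSO and 100% = probe without PAD4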
Fam108B counter – blocks mouse Fam108B hydrolase in RBBP9 counter-screen. recombinant Fam108B, FP-Rh probe fluorescence polarization. inhibition, % at 9.51 µM. hit rate 0.33% among 300,000. AID 1947;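 active = inhibition above the screen mean inhibition plus 3 SD, computed separately per campaign, cut at about 18% in these data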;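 also: inhibitors lower polarization as less probe binds the enzyme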
LYPLA2 confirm – counter-screen for PME1 inhibitors: confirmation of human LYPLA2 inhibitors. shares compounds with LYPLA2 inh. recombinant LYPLA2, FP-Rh probe fluorescence polarization. inhibition, % at 5.9 µM. hit rate 72% among 1,100;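 active = mean inhibition across replicates above the hit cutoff set in the primary screen, cut at about 26% in these data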;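 also: blocked labeling of the enzyme by serine hydrolase FP-Rh probe lowers polarization; 0% = enzyme with DMSO and 100% = wells lacking LYPLA2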
LYPLA2 gel ABPP – inhibitors of human LYPLA2. shares compounds with LYPLA2 inh. rhLYPLA2 in mouse brain proteome, gel ABPP FP-Rh. inhibition, % at 20 µM. hit rate 30% among 150. AID 652029;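 active = inhibition of LYPLA2 enzyme probe labeling above about 50%, limit read from the data; inactive = inhibition below that limit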;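 also: loss of FP-Rh probe labeling of the LYPLA2 gel band measured as band density; 0% = DMSO only control band and 100% = blank gel background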
Starred values were filed as active, the others as inactive; nt = no result shown.

SMILES | GSTO1 counter | PME-1 primary | LYPLA1 counter | LYPLA2 inh | PAD4 FP inh | Fam108B counter | LYPLA2 confirm | others
Cc1nc(SCC(=O)N2CCC(Cc3ccccc3)CC2)[nH]c(=O)c1C | -2 | 2 | 3 | 5 | -3 | 1 | nt
COc1ccc(Nc2nc(Cl)nc(Nc3ccc(OC)cc3)n2)cc1 | 4 | 3 | 1 | 0 | -6 | 0 | nt
Cc1ccc(S(=O)(=O)CCC(=O)N2CCN(c3ccc([N+](=O)[O-])cc3)CC2)cc1 | 2 | 6 | 9 | 39* | -2 | -2 | 35*
COC(=O)c1ccc(NC(=O)c2ccc3c(c2)C(=O)N(Cc2cccnc2)C3=O)cc1 | -7 | -3 | 5 | 50* | -3 | -2 | 51*
CCN(CC)c1ccc(/C=N/N(c2ccccc2)c2ccccc2)c(O)c1 | 6 | -5 | -2 | -11 | -11 | -1 | nt
Cc1cccc(N2C(=O)c3cccc4cccc(c34)C2=O)c1 | 1 | 6 | 1 | 8 | -2 | 2 | nt
O=C(c1ccco1)N1CCN(CCCCN2C(=O)c3ccccc3C2=O)CC1 | 0 | -2 | 5 | 16 | -4 | 0 | nt
O=C(CCC(=O)c1cccs1)Nc1ncccc1O | 10 | -1 | -3 | -6 | -3 | 0 | nt
CC(=O)Nc1cccc(C(=O)N2CCC(n3nccc3NC(=O)CC(C)C)CC2)c1 | 2 | 1 | -5 | -6 | 3 | 5 | nt
Cc1ccccc1N=Nc1ccc(O)c2ncccc12 | -19 | -2 | 1 | -1 | -1 | 8 | nt
Cc1ccc(OCCOC(=O)c2cc(S(=O)(=O)N3CCCCC3)ccc2N2CCOCC2)cc1 | nt | 8 | -1 | 29* | 6 | nt | 31*
Cc1ccccc1OCC(=O)NC(=S)Nc1ccc(Br)c(C)n1 | -5 | 2 | -4 | 6 | -1 | 6 | nt
CC(Oc1ccccc1F)c1nnc(SCC(=O)NCc2ccc3c(c2)OCO3)o1 (centres undefined) | nt | -5 | -3 | 2 | -4 | nt | nt
CN(C(=O)c1ccc(NC(=O)Cc2ccc(NC(=O)C3CCCN(C(=O)c4ccccc4)C3)cc2)cc1)C1CC1 (centres undefined) | nt | 1 | 3 | 63* | 7 | nt | 60* | LYPLA2 gel ABPP=34
Fc1ccccc1COc1ccc(Br)cc1CNCc1cccnc1 | -3 | 5 | -2 | -1 | -1 | -1 | nt
COc1cccc(/C=C2\Oc3cc(OCC(=O)N4CCC[C@H]4C(=O)O)ccc3C2=O)c1 | -13 | -2 | -1 | 2 | -1 | -3 | nt
Cn1c(=O)c2c(ncn2CC(=O)N/N=C/C(Cl)=C/c2ccccc2)n(C)c1=O | -1 | 3 | 8 | 32* | -1 | 0 | 22
Cc1cc(C(=O)CSc2ncccn2)c(C)n1-c1cccc(F)c1 | 1 | -1 | 4 | 2 | -3 | -1 | nt
COc1ccc(-c2ccc(-c3nc4c(c(=O)[nH]c(=O)n4Cc4ccccc4)n3C)o2)c([N+](=O)[O-])c1 | 4 | 3 | -5 | -6 | -3 | 1 | nt
O=C(c1ccc(Cn2c(=O)[nH]c3ccccc3c2=O)cc1)N1CCN(c2ccc(F)cc2)CC1 | -4 | -4 | 12 | 42* | 0 | 0 | 35*
Cc1cc([N+](=O)[O-])nn1Cc1noc(C(=O)NCCc2ccccn2)n1 | 8 | 5 | 0 | 1 | 1 | 2 | nt
COc1ccc(-c2c3c(cc4ncn(Cc5ccccc5)c24)COC3=O)cc1 | nt | -3 | 4 | 11 | 1 | nt | nt
COc1ccc(N2CCN(C(=O)c3ccc(-n4nc(C)cc4C)cc3)CC2)cc1 | 0 | -2 | -2 | 41* | 2 | -3 | 39*
CCOC(=O)C1CCCN(C(=O)c2ccc3c(c2)N(Cc2ccccc2)C(=O)c2ccccc2S3=O)C1 (centres undefined) | -4 | 12 | 3 | 7 | -3 | -1 | nt
O=C(NC1CCc2ccccc21)c1cc(COc2cncc(Cl)c2)on1 (centres undefined) | 5 | 3 | 4 | 43* | 0 | 1 | 33*
SMILES | GSTO1 counter | PME-1 primary | LYPLA1 counter | LYPLA2 inh | PAD4 FP inh | Fam108B counter | LYPLA2 confirm | others
COc1ccc(/C=C2\SC(=S)N(CCC(=O)Nc3cccc(O)c3)C2=O)cc1OC | -1 | -15 | -9 | -17 | -5 | -9 | nt
O=C(Cc1ccccc1F)OCN1C(=O)c2ccccc2C1=O | 30 | 2 | -7 | 0 | -2 | 2 | nt
O=C(O)c1cccc(NS(=O)(=O)c2ccc3nnn(O)c3c2)c1 | -2 | 0 | 2 | 0 | -2 | 5 | nt
COc1ccc2[nH]c(C)c(-c3csc(N)n3)c2c1 | 3 | -1 | -2 | 1 | -12 | 1 | nt
O=C(O)CCC(=O)Nc1ccc(Br)c(Cl)c1 | -7 | -4 | -3 | -5 | -1 | -6 | nt
O=[N+]([O-])c1ccc(C(O)CN2CCN(C/C=C/c3ccccc3)CC2)cc1 (centres undefined) | 12 | 4 | 8 | 62* | 0 | -5 | 54* | LYPLA2 gel ABPP=36
Cc1nn(-c2ccccc2)c(C)c1NC(=O)COC(=O)c1ccc(Cl)c(S(N)(=O)=O)c1 | 11 | -5 | 7 | -3 | -1 | 4 | nt
C=CCOCC(O)Cn1c(N2CCCC2)nc2c1c(=O)[nH]c(=O)n2C (centres undefined) | -3 | 4 | 2 | 2 | -3 | 6 | nt
CCOC(=O)N1CCN(S(=O)(=O)c2ccc(F)c(C(=O)Nc3cccc(Cl)c3C)c2)CC1 | -4 | 6 | 2 | 40* | 2 | -3 | 41*
COc1ccc(N2CCN(C(=O)c3ccc(Cn4c(=S)[nH]c5ccc(N6CCOCC6)cc5c4=O)cc3)CC2)cc1 | 5 | 3 | 4 | 75* | -6 | 13 | 72* | LYPLA2 gel ABPP=33
O=C(c1ccc(N2CCN(C3CC(=O)N(c4ccc(F)cc4)C3=O)CC2)cc1)c1cccnc1 (centres undefined) | 3 | 1 | 6 | 35* | 1 | 2 | 32*
CC(C)(C)n1ncc2c(=O)n(CC(=O)N3CCCCCC3)cnc21 | -1 | 0 | 2 | 29* | 0 | 1 | 2
COc1ccc(Cl)cc1NC(=O)c1noc(C)c1[N+](=O)[O-] | 18 | 3 | -1 | 28* | -1 | 2 | 36*
CCCCC1OC2(C)OC(=N)C1(C#N)C(C#N)(C#N)C2c1ccccc1 (centres undefined) | 5 | -2 | 1 | 1 | 9 | 2 | nt
COc1ccc(N2CCN(C(=O)c3ccc(N4C(=O)NC5CC4(C)Oc4ccccc45)cc3)CC2)cc1 (centres undefined) | -2 | -2 | 0 | 34* | 6 | 1 | 39*
CC(C)NS(=O)(=O)c1ccc(NC(=O)C(C)OC(=O)CCC(=O)c2cccs2)cc1 (centres undefined) | nt | 14 | 2 | 8 | 2 | nt | nt
Cc1nc([N+](=O)[O-])c(Br)n1CC(=O)c1ccc2ccccc2c1 | -17 | 1 | 1 | 31* | -3 | -4 | 30*
